# Most compounds without a hit are left out; they make up all but 12% or so of the library.
# HP1b binding inh: inhibitors of HP1-beta chromodomain binding to methylated histone tails; AlphaScreen HP1-beta / biotin-H3K9me3 peptide binding; hit rate 0.56% among 390,000; Potency, µM (top dose mostly 114 µM), usual class: inhibitors; P83916; also: nearly all actives have a fitted effect of over 70% in size
# Target sequence (P83916 whole entry, looked up): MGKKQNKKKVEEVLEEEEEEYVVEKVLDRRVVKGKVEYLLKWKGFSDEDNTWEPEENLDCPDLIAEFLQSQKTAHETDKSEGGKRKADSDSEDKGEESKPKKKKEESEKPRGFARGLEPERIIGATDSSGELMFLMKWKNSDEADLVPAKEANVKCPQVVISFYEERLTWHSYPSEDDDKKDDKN
#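 HP1-beta protein (50 nM final) preincubated 30 min at room temperature with biotinylated H3(1-18)K9me3 peptide (50 nM) in PBS pH 7.4, 0.01% Tween-20, then compound added for 30 min. AlphaScreen streptavidin donor/nickel chelate acceptor beads (10 ug/mL final), 30 min dark, luminescence read.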
# G9a block: blocks human histone lysine methyltransferase G9a; Potency, µM (series often up to 102 µM), most hits filed as inhibitors; AID 504332; Q96KQ7; hit rate 8.8% among 350,000; G9a H3K9 monomethylation, AlphaScreen, 2 h; also: nearly all actives have a fitted effect of over 75% in size
#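 Signal arises when biotinylated H3K9 peptide, once monomethylated, bridges streptavidin donor and antibody-captured acceptor beads. Enzyme at 20 nM was preincubated 15 min with test compounds; peptide 500 nM and SAM 20 uM then reacted for 2 h.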
# PI5P4Ka inh: blocks human PI5P4K alpha kinase activity | P48426 | PI5P4Kalpha enzyme, ADP-Glo luminescence, 60 min; hits give low values | max response, % | hit rate 1.2% among 330,000; active = max response of -50% or lower; inconclusive = between -30% and -50%; inactive = -30% or higher; also: value at the top dose of about 77 µM
# Target sequence (P48426 whole entry, looked up): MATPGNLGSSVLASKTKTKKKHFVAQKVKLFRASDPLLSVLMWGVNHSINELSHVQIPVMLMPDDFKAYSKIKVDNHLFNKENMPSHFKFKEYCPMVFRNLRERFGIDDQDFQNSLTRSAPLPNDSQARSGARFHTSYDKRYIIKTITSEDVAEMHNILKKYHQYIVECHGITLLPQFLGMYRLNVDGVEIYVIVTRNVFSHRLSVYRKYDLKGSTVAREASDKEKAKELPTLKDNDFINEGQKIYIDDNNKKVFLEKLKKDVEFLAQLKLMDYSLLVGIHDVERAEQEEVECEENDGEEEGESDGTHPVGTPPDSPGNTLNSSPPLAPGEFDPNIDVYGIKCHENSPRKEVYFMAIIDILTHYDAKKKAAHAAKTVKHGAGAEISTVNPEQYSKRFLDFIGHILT
#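 PI5P4Kalpha ADP-Glo assay; 5 microM ATP final; 60 min RT reaction; HEPES pH 7.4/EGTA/CHAPS, 5% DMSO; controls lacking substrate or enzyme; luminescent end-point.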
# JMJD2A Tudor: JMJD2A Tudor domain (human) inhibition | hit rate 4.4% among 390,000 | Potency, µM (titrated, usually from 114 µM), actives largely listed as inhibitors | AID 504339 | AlphaScreen JMJD2A-Tudor / H3K4me3 peptide binding; also: nearly all actives have a fitted effect of over 50% in size
# PLK1 PBD inh: blocks phosphopeptide binding to human PLK1 polo-box domain; AID 720504; hit rate 2.8% among 360,000; Plk1 PBD binding of FITC phosphopeptide, fluorescence polarization; P53350; Potency, µM, actives largely listed as inhibitors; also: series mostly up to about 57 µM; nearly all actives have a fitted effect of over 65% in size
# BAZ2B inh: blocks human BAZ2B; AID 504333; AlphaScreen BAZ2B-H3K14Ac peptide displacement; hit rate 4.4% among 360,000; Potency, µM (series often up to 114 µM), usual class: inhibitors; also: nearly all actives have a fitted effect of over 60% in size
#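 Complex of BAZ2B and biotin-H3K14Ac (50 nM apiece) forms over 30 min at RT, then faces library compounds up to 110 uM for another 30 min; AlphaScreen beads added, 20 min dark incubation, luminescence read.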
# A number is an active result; – = inactive; ? = inconclusive; · = no result given; ! = not active in a repeat; [ ] = another dose, or the depositor's remark. Unless noted, calls follow the shape of the dose curve; as a rule, active = well fitted curve in the direction sought with a large enough effect; inconclusive = small, poorly fitted or top-dose-only effect, or another doubt; inactive = no such curve, though single readings can be large; an effect the other way counts as inactive or inconclusive.
SMILES,HP1b binding inh,G9a block,PI5P4Ka inh,JMJD2A Tudor,PLK1 PBD inh,BAZ2B inh
CCOc1ccc(N=C/C=C/c2ccccc2)c(O)c1,?,50µM,–,56µM,?,35µM
N#CCC(=O)Nc1ccc(C(=O)OCC(=O)c2ccc3c(c2)OCO3)cc1,–,–,–,–,–,–
CCOC(=O)c1ccc2c(c1)C1C=CCC1C(C(=O)O)N2 (stereo unspecified),·,3.2µM,·,·,·,6.3µM
CSc1ccc(C(=O)c2[nH]c(=O)[nH]c2C)cc1,–,10.6µM!,?,–,?,–
Cc1ccc(S(=O)(=O)N2CCC(C(=O)Nc3ccc(N4CCOCC4)cc3)CC2)cc1C,–,15.8µM,–,–,–,–
Nc1nc(NCc2ccc(Cl)cc2Cl)c2[nH]cnc2n1,–,·,·,–,·,·
Cc1ccccc1-c1nc2c(=O)n(C)c(=O)nc-2n(C)n1,–,·,·,–,·,·
COc1ccccc1CNC(=O)CSc1nc(-c2ccccc2)cn1N,–,–[12.7 µM],·,–,–,?
O=S(=O)(c1ccccc1)c1nc(-c2ccco2)oc1Nc1ccccc1,–,7.9µM,–,–,–,?
CCCCNC(=O)C1=CC(c2ccc3c(c2)OCO3)=NS(=O)(=O)N1C,–,–,·,–,·,–
Cc1ccc(/C=N/NC(=O)C2(O)c3ccccc3-c3ccccc32)o1,–,56µM,–,–,–,–
COc1ccc(OCC(=O)NCCNC(=O)c2cccnc2)cc1,–,–,–,–,–,–
COc1ccc(CCNC(=O)c2ccc3c(c2)N(Cc2ccc(F)cc2)CCS3)cc1OC,–,?,–,?,29.9µM,–
Cc1nn(-c2ccccc2)c2sc(C(=O)Nc3ccc(Cl)cc3Cl)cc12,–,–,·,–,·,–
S=C(NCc1ccccc1)NCc1cccc(Cl)c1,–,–,–,–,–,–
CC(=O)N(C)c1ccc(NC(=S)NC(=O)/C=C/c2ccco2)cc1,–,–,–,–,–,?
CCCn1cnc2cc(NCc3ccc(Br)cc3)ccc21,?,44.7µM,–,15.8µM,–,44.7µM
COc1ccc(CNc2ncnc3ccc(-c4c(C)noc4C)cc23)c(OC)c1,·,–[0.501 µM],·,·,·,·
COc1ccc(COC(=O)C2CCN(S(=O)(=O)c3ccc(OC)c(OC)c3)CC2)cc1,–,–[12.7 µM],–,–,–,–
COc1ccc(-c2csc(Nc3cccnc3)n2)cc1,–,–,–,–,–,–
Cc1cccc(NC(=O)Cn2cc(S(=O)(=O)N3CCCC3)c(S(=O)(=O)N3CCCC3)c2)c1C,–,–,·,–,·,–
COc1cc(C(=S)N2CCOCC2)cc(OC)c1OS(=O)(=O)c1ccc(C)cc1,–,28µM,–,–,?,?
c1ccc(-n2c(Cc3cn4ccsc4n3)nnc2N2CCOCC2)cc1,–,?,·,50µM,–,?
CN(C)c1ccc(-c2ccc3ncnc(NC4CC4)c3c2)cc1,·,–[0.501 µM],·,·,·,·
Cc1cc[n+](-c2[nH]c(=O)sc2/C=N/N=C(\[O-])c2ccncc2)cc1,–,–,–,–,–,56µM
SMILES,HP1b binding inh,G9a block,PI5P4Ka inh,JMJD2A Tudor,PLK1 PBD inh,BAZ2B inh
CCCCNC(=O)c1ccccc1SCc1c(C)noc1C,–,–,–,–,–,–
C#CCOCCOCCOCCNc1nc(N2CCN(C(=O)[C@H](CCC(=O)O)n3cc(C(N)CC(C)C)nn3)CC2)nc(N2CCN(C(=O)[C@H](CCC(=O)O)n3cc(C(N)CC(C)C)nn3)CC2)n1 (stereo partly specified),–,–[12.7 µM],–,79.4µM,–,79.4µM
CC(C)(C)OC(=O)N1CCC(c2c(C(=O)N3CCN(C(=O)c4ccco4)CC3)cnn2-c2ccc(Cl)cc2)CC1,–,–,·,–,·,–
CCOc1ccc(Br)cc1S(=O)(=O)Nc1cccc(S(=O)(=O)N2CCOCC2)c1,–,·,–,–,–,·
O=C(c1cccc(F)c1)N1CCC2(CCCN(Cc3nccs3)C2)CC1,·,–[12.7 µM],·,·,·,·
COc1ccc([C@H]2C[C@@H](O)[C@H](n3cc(COC(=O)c4ccccc4)nn3)CN2CC2CCCCC2)cc1,·,·,–,·,–,·
CC(C)(Oc1ccc(Cl)cc1)C(=O)NCc1ccc(S(N)(=O)=O)cc1,–,45µM,–,–,–,?
Oc1ccc(Nc2nc(N3CCCC3)c3ccccc3n2)cc1,–,39.8µM,–,56.2µM,–,?
O=C(O)/C=C/C(=O)NNC(=O)c1ccc(Br)cc1,–,25.1µM,–,–,–,–
COc1ccc(CN2CCNC(=O)C2CC(=O)N(C)Cc2nccs2)cc1OC (stereo unspecified),–,·,–,–,–,–
CCN(CC)c1nc2ccccc2nc1C(C#N)C(=O)NCCc1ccccc1 (stereo unspecified),–,?,–,–,13µM,–
Cc1cccc(N(C)c2nc3ccc(C(=O)c4ccccc4)cc3n3c(C)nnc23)c1,–,–,·,–,·,–
OCc1ccc(-c2ccc(-c3ccc(CO)s3)o2)s1,·,1.58µM,·,·,·,·
CN(CC(=O)Nc1ccc(F)cc1)C(=O)COC(=O)c1cc(S(=O)(=O)N(C)C)ccc1N1CCCC1,–,–,–,–,–,–
O=C(CCCn1c(=O)c2cccn2c2ccc(F)cc21)NCc1ccc(Cl)cc1,–,–,·,–,·,–
O=C(/C=C/Nc1ccc(F)c(F)c1)c1cccs1,–,45µM,–,–,–,–
CCC(=O)N1c2ccc(S(=O)(=O)CCC(=O)NC3CCCC3)cc2CC1C (stereo unspecified),–,–[0.501 µM],–,–,–,–
Cc1ccc(S(=O)(=O)N2CCN(c3nc(-c4cccs4)nc4nc[nH]c34)CC2)cc1,–,·,·,–,·,·
Cc1cccc(/C=C2\CCC(=C3SCCCS3)C2=O)c1,15.8µM,50.1µM,–,44.7µM,–,10µM
COc1cc2c(cc1OC)CN(Cc1cc(=O)oc3c(C)c(C)ccc13)CC2,–,25µM,–,–,–,–
Cc1ccccc1-n1cc(-c2ccc(Br)cc2)nc1SCC(N)=O,–,–,–,?,–,?
Cc1cc(C(=O)NCc2ccc(C(=O)O)o2)c(C)o1,?,?,·,22.4µM,–,56.2µM
Nc1ccccc1C(=O)NCc1ccccc1,–,–,–,35µM,3.8µM,–
O=C(O)CCC(=O)c1ccc(C2CCCCCC2)cc1,·,·,–,·,–,·
COC(=O)c1sc(-c2ccc(Cl)cc2)cc1NC(=O)/C=C/C(=O)O,–,–,?,–,–,–
O=C(C1CCN(Cc2ccc(F)cc2)CC1)N(CCO)Cc1ccccc1,–,?,–,3.5µM,–,–
COc1ccc(N2CCN(C(=O)c3cccc(Cn4cc(Cl)cn4)c3)CC2)cc1,–,17.8µM,·,?,–,?

# Screens (PubChem BioAssay)
